Where “and” joins values, the source holds several entries; their conditions need not be identical. Equal entries are not always repeated. The campaign covered roughly 5,500 compounds. About 2,000 (36%) were called active. About 18% were inconclusive and are not listed. Cut-off read from the data, not from the text of the source: active = normalized growth mostly below about 0.91 (no sharp cut-off); inconclusive = no clear call, values can overlap the other calls; inactive = mostly above about 0.92. The list shows a part of the results.
Assay: chemical genetic growth profiling, strain panel (AID 1159580);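 note: tested at 20 µM; growth read once vehicle control cultures reached saturation at 30 °C; 1 = growth at the plate median or of vehicle wells; lower values mean less growth of the strain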
Conditions: S. cerevisiae deletion strains, growth OD

Measured: normalized growth

c1ccc2c(c1)CCCC2C1=NCCN1 (centres undefined)
inactive: locus YAL013W, strain DEP1, active compounds read low 1.01 and 1 | locus YAL021C, strain ccr4, active compounds read low 1.02 | locus YAL026C, strain drs2, active compounds read low 1.02 | locus YAL030W, strain snc1, active compounds read low 1.02 | locus YAL040C, strain CLN3, active compounds read low 1.05 | locus YBL061C, strain skt5, active compounds read low 1.02 | locus YBR009C, strain hhf1, active compounds read low 1.03 | locus YBR021W, strain FUR4, active compounds read low 1.05 | locus YBR023C, strain chs3, active compounds read low 1.02 | locus YBR171W, strain sec66, active compounds read low 1.03 | locus YBR229C, strain ROT2, active compounds read low 1.01 | locus YBR231C, strain swc5, active compounds read low 1.02 | locus YBR279W, strain paf1, active compounds read low 1.01 | locus YCL011C, strain gbp2, active compounds read low 1.02 | locus YCL016C, strain dcc1, active compounds read low 1.02 | locus YCL029C, strain bik1, active compounds read low 0.995 | locus YCL061C, strain MRC1 (second series), active compounds read low 1.01 | locus YCL069W, strain vba3, active compounds read low 1.02 | locus YCR088W, strain abp1, active compounds read low 1.02 | locus YDL005C, strain med2, active compounds read low 1.02 | locus YDL035C, strain GPR1, active compounds read low 1.02 | locus YDL040C, strain nat1, active compounds read low 1.02 | locus YDL074C, strain BRE1, active compounds read low 1.01 | locus YDL101C, strain DUN1, active compounds read low 1.01 | locus YDL134C, strain PPH21, active compounds read low 1.01 | locus YDL185W, strain tfp1, active compounds read low 0.993 | locus YDL192W, strain arf1, active compounds read low 1 | locus YDR001C, strain nth1, active compounds read low 1.01 | locus YDR069C, strain doa4, active compounds read low 1 | locus YDR101C, strain arx1, active compounds read low 0.995 | locus YDR137W, strain rgp1, active compounds read low 1.03 | locus YDR150W, strain NUM1, active compounds read low 1.01 | locus YDR159W, strain sac3, active compounds read low 1.02 | locus YDR162C, strain NBP2, active compounds read low 1.02 | locus YDR195W, strain ref2 1.01 | locus YDR297W, strain sur2, active compounds read low 1.03 | locus YDR318W, strain mcm21, active compounds read low 1.01 | locus YDR334W, strain swr1, active compounds read low 1.02 | locus YDR335W, strain msn5, active compounds read low 1.03 | locus YDR363W, strain ESC2, active compounds read low 1.02 | locus YDR388W, active compounds read low 1.01 | locus YDR392W, strain spt3, active compounds read low 1.03 | locus YDR502C, strain sam2, active compounds read low 0.991 | locus YEL003W, strain gim4, active compounds read low 1.02 | locus YEL037C, strain rad23, active compounds read low 1.03 | locus YEL061C, strain CIN8 (second series), active compounds read low 1.02 | locus YEL061C, strain CIN8, active compounds read low 1.01 | locus YER002W, strain NOP16, active compounds read low 0.992 | locus YER015W, strain faa2, active compounds read low 1.02 | locus YER016W, strain bim1, active compounds read low 1.03 | locus YER110C, active compounds read low 1.01 | locus YER111C, strain swi4, active compounds read low 1.03 | locus YER155C, strain BEM2 (second series), active compounds read low 1.04 | locus YER155C, strain BEM2, active compounds read low 1.01 | locus YER167W, strain BCK2, active compounds read low 1.01 | locus YFR010W, strain ubp6, active compounds read low 1.01 | locus YGL078C, strain dbp3, active compounds read low 0.989 | locus YGL086W, strain mad1, active compounds read low 0.998 | locus YGL167C, strain pmr1, active compounds read low 1.04 | locus YGL173C, strain kem1, active compounds read low 1.02 | locus YGL227W, strain vid30, active compounds read low 1.03 | locus YGL240W, strain doc1, active compounds read low 1.03 | locus YGL248W, strain PDE1, active compounds read low 1.01 | locus YGL253W, strain hxk2, active compounds read low 1.03 | locus YGR135W, strain pre9, active compounds read low 0.987 | locus YGR229C, strain SMI1, active compounds read low 1.02 and 1.03 | locus YGR252W, strain gcn5, active compounds read low 0.971 | locus YHR013C, strain ard1, active compounds read low 1.05 | locus YHR027C, strain rpn1, active compounds read low 1.01 | locus YHR030C, strain SLT2, active compounds read low 1.01 and 0.988 | locus YHR079C, strain IRE1 (second series), active compounds read low 1.01 | locus YHR079C, strain IRE1, active compounds read low 0.976 | locus YHR094C, strain hxt1, active compounds read low 1 | locus YHR129C, strain ARP1, active compounds read low 1.01 | locus YHR142W, strain chs7, active compounds read low 1.02 | locus YHR200W, strain rpn10, active compounds read low 0.997 | locus YIL066C, strain RNR3, active compounds read low 1.01 | locus YIL073C, strain SPO22, active compounds read low 1.02 | locus YIL125W, strain kgd1, active compounds read low 0.958 | locus YIR030C, strain dcg1, active compounds read low 0.999 | locus YJL092W, strain hpr5, active compounds read low 1.02 | locus YJL095W, strain BCK1 (second series), active compounds read low 1.02 | locus YJL095W, strain BCK1, active compounds read low 1 and 0.971 | locus YJL115W, strain asf1, active compounds read low 1.01 | locus YJL129C, strain trk1, active compounds read low 1.02 | locus YJL134W, strain LCB3, active compounds read low 1.01 | locus YJL154C, strain vps35, active compounds read low 1.02 | locus YJL164C, strain tpk1, active compounds read low 1.02 | locus YJL166W, strain qcr8, active compounds read low 1.02 | locus YJL168C, strain set2, active compounds read low 1 | locus YJL187C, strain SWE1 (second series), active compounds read low 1.02 | locus YJR043C, strain POL32, active compounds read low 1.01 | locus YJR066W, strain TOR1, active compounds read low 0.945 | locus YJR075W, strain HOC1, active compounds read low 1.01 and 0.998

— PubChem BioAssay AID1159580 (chemical genetic matrix, 2015)
